Measured values from PubChem BioAssay (NCI).
Values joined by “and” are separate entries in the source; they are usually repeats but may differ in a detail not shown here. Identical values can stand only once. The panel holds about 83,000 compounds, 20% with a hit somewhere; the sample as a whole holds those more often.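 Cells were grown in 96-well plates and exposed to the test compound at a single concentration for 48 hours; results are reported as percent growth, with values below 10 considered active.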 Unmarked numbers belong to inactive results. Active and inactive are the calls of the source.

Tests used:
Experiment in all cases: NCI-60 one-dose screen, 48 h (100 = growth as untreated, 0 = no growth, -100 = all killed)
Details in all cases: 10 µM unless noted
HCT-15 colon = system: HCT-15 colon
HT29 colon = system: HT29 colon
SNB-75 CNS = system: SNB-75 CNS
SNB-19 CNS = system: SNB-19 CNS
U251 CNS = system: U251 CNS
PC-3 prostate = system: PC-3 prostate
SK-MEL-5 melanoma = system: SK-MEL-5 melanoma
UACC-62 melanoma = system: UACC-62 melanoma
LOX IMVI melanoma = system: LOX IMVI melanoma
SK-MEL-28 melanoma = system: SK-MEL-28 melanoma

Row | Structure (SMILES) | growth (HCT-15 colon) | growth (HT29 colon) | growth (SNB-75 CNS) | growth (SNB-19 CNS) | growth (U251 CNS) | growth (PC-3 prostate) | growth (SK-MEL-5 melanoma) | growth (UACC-62 melanoma) | growth (LOX IMVI melanoma) | growth (SK-MEL-28 melanoma)
1 | CN1Cn2c(ccc2C(F)(F)F)C(=O)CS1(=O)=O | 105% | 105% | 79.1% | 105% | 101% | 105% | 103% | 99.4% | 99.2% | 105%
2 | Clc1ccc2c(NCCN3CCN(c4ccnc(N5CCCC5)n4)CC3)ccnc2c1 | 0.29% (active) | 6.82% (active) | 90.7% | 53.7% | 6.81% (active) | 58.6% | -16.8% (active) | -29.5% (active) | -70.1% (active) | -17.6% (active)
3 | CCOC(=O)n1cc(-c2nonc2-c2cn(C)c3ccc(OC)cc23)c2cc(F)ccc21 | 69.2% | 71.1% | 70.2% | 76.1% | 83.1% | 65% | 92% | 52.6% | 72.2% | 99.6%
4 | Cn1c(=O)c2c(nc(Nc3cc(=O)[nH]c(=O)[nH]3)n2Cc2ccccc2)n(C)c1=O | 98.3% | -4.46% (active) | -21% (active) | 96.9% | 12.2% | 92.2% | 98.1% | 88.3% | 92.3% | 101%
5 | CCOC(=O)CCCn1c(-c2ccccc2)cc(-c2ccccc2)c(C#N)c1=O | 82.3% | 88.1% | 71.2% | 93.5% | 98.7% | 63.8% | 92.7% | 59% | 84.7% | 88.7%
6 | Oc1ccccc1C=Nc1ccc(N2CCN(c3ccccc3)CC2)cc1 | 99.8% | 99.5% | 79.9% | 107% | 99.9% | 77.8% | 97.2% | 95.4% | 98.5% | 109%
7 | COc1ccc(-c2cc(-c3cc(OC)c(OC)c(OC)c3)c(C#N)c(=O)n2CCCCC(=O)O)cc1 | 77.3% | 99.4% | 51.8% | 96.3% | 91.5% | 90.9% | 93.6% | 89.8% | 78.6% | 112%
8 | Cc1ccc(-c2nc([P+](c3ccccc3)(c3ccccc3)c3ccccc3)c(Nc3ccccc3)o2)cc1 | 1.96% (active) | -2.08% (active) | -31.6% (active) | 2.16% (active) | -16.2% (active) | 4.11% (active) | -87.4% (active) | -25.8% (active) | -8.29% (active) | -42.3% (active)
9 | CC(C)(C)c1cc(C(C)(C)c2ccccc2)cc(Cc2cc(C(C)(C)c3ccccc3)cc(C(C)(C)C)c2O)c1O | 95.8% | 93.3% | 94.5% | 106% | 94.3% | 74.9% | 97.4% | 92.3% | 89.5% | 106%
10 | N#C/C(=N\Nc1ccc(Cl)cc1)C(=O)Nc1cc(-c2ccccc2)nn1-c1ccccc1 | 9.38% (active) | 34.1% | 62.1% | 30.4% | 23.1% | 6.71% (active) | -31% (active) | 3.27% (active) | 73.5% | 38.6%
11 | CCN1CCN(C(=O)[C@]23CC[C@@H](C)[C@H](C)[C@@H]2C2=CC[C@@H]4[C@@]5(C)CCC(=O)C(C)(C)[C@@H]5CC[C@@]4(C)[C@]2(C)CC3)CC1 | 8.58% (active) | -12% (active) | -3.49% (active) | 20.9% | -44.9% (active) | 4.66% (active) | -84.1% (active) | -46.1% (active) | -85.2% (active) | -64.7% (active)
12 | Cc1[nH]c(C(=O)Nc2nc3ccc(NC(=O)CCN)cc3s2)c(Cl)c1Cl | 83.2% | 88.9% | 81.6% | 78.6% | 47.1% | 65.5% | 83.8% | 44.4% | 19.7% | 97.8%
13 | Cc1nonc1-c1ccc2c(c1)OCO2 | 97.5% and 107% | 102% and 107% | 96.3% and 96.6% | 112% and 95.7% | 93.7% and 108% | 96% | 99.3% and 101% | 110% and 97.7% | 94.5% and 98.4% | 118% and 169%
14 | O=[N+]([O-])c1ccc2[nH]c3nccc(NCc4cccc(Cl)c4)c3c2c1 | 83.2% | 76.3% | 7.78% (active) | 53.3% | 43.1% | 67.5% | 83.7% | 82.2% | 81.4% | 101%
15 | COc1ccc(-c2csc(NC(=O)CN3CCN(CCO)CC3)n2)cc1NS(=O)(=O)c1cccc2c(N(C)C)cccc12 | 39.6% | 20.1% | 78.2% | 74.3% | 29.5% | 72.7% | 58.5% | 89% | -57.9% (active) | -2.57% (active)
16 | CC/C(=C(/c1ccc(Cl)cc1)c1ccc(OCCN2CCOCC2)cc1)c1ccccc1 | 94.1% | 75.6% | 105% | 98.6% | 93.6% | 73.1% | 108% | 88.2% | 108% | 98.8%
17 | O=S(=O)(Nc1ccc(F)cc1)c1ccc(-c2cnc(C3CC3)o2)cc1 | 19.9% | 7.98% (active) | 0.813% (active) | 29.7% | 21% | 31.2% | 25.5% | 27.5% | 51.5% | 56.2%
18 | C=C(C)[C@@H]1CC[C@]2(C)[C@H](CC(=O)N[C@H]3[C@@H]4C[C@](C)(C(=O)OC)CC[C@]4(C)CC[C@]32C)[C@@]1(C)CCC#N | 68.6% | 70.9% | 96.5% | 89% | 79.9% | 42.9% | 49.7% | 68.3% | 96.9% | 104%
19 | O=C1CCc2c(sc3[nH]c(=S)n(Cc4ccc(Cl)cc4)c(=O)c23)C1 | -13.5% (active) | 14.5% | 3.19% (active) | 19.8% | 5.03% (active) | 3.57% (active) | -81.1% (active) | 0.777% (active) | 2.41% (active) | 19.6%
20 | COc1cc(/C=C2\C(=O)N(CCCCn3c4ccccc4c(=O)c4ccccc43)c3ccccc32)cc(OC)c1O | 36.3% | 41.6% | 51.7% | 62.7% | 67.5% | 39.9% | 55.3% | 37.5% | 52.8% | 68.5%
21 | CC(=O)N1N=C(c2ccc(Nc3nc(Nc4ccc(F)cc4)nc(Nc4ccc(F)cc4)n3)cc2)CC1c1ccccc1 (stereo not given) | 89.3% | 96.3% | 80.1% | 77.3% | 85.5% | 70% | 69.6% | 95.4% | 103% | 97.5%
22 | O=C1/C(=C/c2ccc(-c3ccccc3C(F)(F)F)o2)SC(=S)N1CCc1ccc(O)cc1 | 29.6% | 14.8% | 29.2% | 87.8% | 44.1% | 48.6% | 84.4% | 47% | 41.4% | 69.5%
23 | COc1ccc2nc3cc(Cl)ccc3c(NCCCNCCC(C)O)c2c1 (stereo not given) | 2.36% (active) | 4% (active) | -58.8% (active) | -25.6% (active) | -41.4% (active) | -50% (active) | -96.7% (active) | -57% (active) | -68% (active) | -59.3% (active)
24 | Cn1ccnc1CN1CCSC(C(=O)Nc2ccccc2)C1 (stereo not given) | 95.4% | 95.1% | 79.5% | 93% | 93.1% | 92.3% | 95.4% | 87.7% | 98.7% | 100%
25 | Nc1ccc(-c2nc3ccc4[nH]ncc4c3c3c2CCCC3)cc1F | 15.5% | 28% | 19.3% | 41.9% | 26.8% | 27.7% | 4.72% (active) | 14.5% | 29.4% | 34.4%
26 | OB(O)c1ccsc1-c1nc2ccc3[nH]ncc3c2c2c1CCCC2 | 31.3% | 45.9% | 35.2% | 76.1% | 65.9% | 69.4% | 57.6% | 45.2% | 41.1% | 72.8%
